The text below walks through data of PubChem BioAssay (NCATS).

A number with no mark means an inactive call. Results filed as inconclusive are left out. Activity calls are given as the source filed them. Unless noted, the call rests on the fitted dose curve; in most records, active means well fitted curve in the direction sought with a large enough effect; inconclusive means small, poorly fitted or top-dose-only effect, or another doubt; inactive means no such curve, though single readings can be large; an effect the other way counts as inactive or inconclusive.

For test [1], the target named is Lysosomal acid glucosylceramidase (Homo sapiens) (UniProt P04062). As to the kind of experiment: Glucocerebrosidase-p2 (AID 348; in the data active means potency below about 10 µM; further: potency means the concentration at half of the fitted maximal effect). As to conditions: purified GBA, blue fluorogenic substrate, 40 min. The method, boiled down:
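Compounds titrated from 0.6 nM upwards against 0.2 nM enzyme in pH 5.9 citric acid/KH2PO4, taurocholate, tween-20; blue fluorogenic substrate 80 uM, 40 min room temperature, stopped and read Ex 365/Em 440 for AC50.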

Test [2] can be described thus: AP1 Signaling Pathway (AID 357; active means well fitted curve in either direction with a large enough effect, not every such curve was filed as active;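 further: ME-180 reporter cells stimulated with EGF at its EC50 level; on the % scale 0 is the no-effect control and ±100 the full control effect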). As to conditions: ME-180 AP-1-bla reporter, EGF-induced, beta-lactamase ratio, 5 h; at 7.69 µM (top of the series) unless noted. The method, boiled down:
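In this screen, ME-180 cells in Opti-MEM with 0.5% dialyzed FBS received EC50 EGF and compound titrations for 5 h. AP-1 reporter beta-lactamase was detected via CCF4 ratio, giving AC50 for positive and negative modulators.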

For test [3], the target named is Cytochrome P450 1A2 (Homo sapiens) (UniProt P05177). The test can be described thus: p450-cyp1a2 (AID 410; calls by dose curve; further: potency means the concentration at half of the fitted maximal effect). The following applies: recombinant CYP1A2, luciferin-ME demethylation, luminescence; series mostly up to 57 µM. The essentials:
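Inhibition was calculated relative to 57 uM furafylline (full inhibition). The reaction used human CYP1A2 at 20nM with Luciferin-ME at its Km, 100uM, driven by an NADPH-regenerating system for 60 min at room temperature.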

Test [4] is described as follows: NFAT Signaling Pathway (AID 444; active means well fitted curve in either direction with a large enough effect, not every such curve was filed as active;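 further: carbachol stimulus at about its EC50 of 1 µM final; on the % scale 0 is the no-effect control and ±100 the full control effect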). As to conditions: Jurkat NFAT-bla M1, carbachol, beta-lactamase ratio, 5 h; at 7.69 µM (top of the series) unless noted. The essentials:
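Jurkat cells with NFAT-driven β-lactamase reporter and co-expressed M1 receptor, stimulated with carbachol (final 1 uM, ~EC50), compound titration, 5 h at 37 °C. CCF4 loaded 1 h at RT; 460/530 nm ratio gave %activity and AC50.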

A short description of test [5]: Stat Signaling Pathway (AID 446; active means well fitted curve in either direction with a large enough effect, not every such curve was filed as active;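 further: ME-180 cervical cancer cells given 40 pM IL-6 alongside compound; SIE-controlled beta-lactamase reporter measured as 460/530 nm FRET emission ratio; on the % scale 0 is the no-effect control and ±100 the full control effect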). As to conditions: ME-180 SIE beta-lactamase reporter, IL-6 stimulated, 5 h; at 7.69 µM (top of the series) unless noted. The essentials:
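ME-180 SIE-bla cells; overnight plating; cpd + IL-6 40 pM, 5 h, 37 C; LiveBLAzer 2.5 h RT; 460/530 nm emission ratio. Normalized to 300 pM IL-6 and 125 nM JAK inhibitor controls.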

The target in test [6] is Glucocorticoid receptor (Homo sapiens) (UniProt P04150). The test can be described thus: GR-GFP Redistribution (AID 450;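 active means compounds whose dose series gives a full or clear partial fitted curve of increased nuclear translocation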; further: potency means the concentration at half of the fitted maximal effect). As to conditions: U2OS GR-GFP nuclear translocation, laser cytometry, 2 h.
Chain of Glucocorticoid receptor (Homo sapiens) (P04150 whole entry, looked up): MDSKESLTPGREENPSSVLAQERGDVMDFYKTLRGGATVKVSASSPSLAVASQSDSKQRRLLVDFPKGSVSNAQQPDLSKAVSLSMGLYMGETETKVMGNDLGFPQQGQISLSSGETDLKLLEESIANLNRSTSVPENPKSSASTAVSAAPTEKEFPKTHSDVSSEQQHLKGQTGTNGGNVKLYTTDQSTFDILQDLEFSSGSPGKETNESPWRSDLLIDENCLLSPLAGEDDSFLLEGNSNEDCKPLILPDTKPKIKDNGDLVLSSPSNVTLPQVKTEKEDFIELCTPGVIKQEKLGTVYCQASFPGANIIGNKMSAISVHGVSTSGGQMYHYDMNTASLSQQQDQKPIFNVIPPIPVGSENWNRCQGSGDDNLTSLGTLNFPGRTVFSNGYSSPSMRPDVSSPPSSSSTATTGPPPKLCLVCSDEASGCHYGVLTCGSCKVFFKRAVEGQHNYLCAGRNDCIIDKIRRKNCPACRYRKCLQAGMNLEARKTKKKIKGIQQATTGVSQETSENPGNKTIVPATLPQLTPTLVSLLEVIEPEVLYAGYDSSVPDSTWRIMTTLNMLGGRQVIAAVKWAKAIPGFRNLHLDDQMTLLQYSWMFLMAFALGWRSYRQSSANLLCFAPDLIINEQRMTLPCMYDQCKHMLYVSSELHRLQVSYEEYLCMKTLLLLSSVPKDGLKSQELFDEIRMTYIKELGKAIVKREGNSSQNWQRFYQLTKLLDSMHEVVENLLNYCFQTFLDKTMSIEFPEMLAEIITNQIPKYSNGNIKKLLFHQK
Test [7] shares this target. As to the kind of experiment: GR-EFC Redistribution (AID 451; calls by dose curve; further: potency means the concentration at half of the fitted maximal effect). As to conditions: CHO-K1 GR-EFC translocation, beta-gal luminescence, 2 h. The essentials:
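CHO-K1 cells expressing nuclear EA and GR-ED fragments of b-gal; compounds titrated up to 46 uM final, 2 h at 37 C. GR nuclear translocation read as complemented b-gal luminescence after 1 h RT detection.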

Test [8] deals with Mitogen-activated protein kinase 10 (Mus musculus) (UniProt Q61831). As to the kind of experiment: JNK3 AlphaScreen Assay (AID 530; active means well fitted curve in either direction with a large enough effect, not every such curve was filed as active;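 further: kinase came from lysate of stimulated human HepG2 cells; signal reports phosphorylation of biotinylated GST-cJun 1-79 at Ser73 with 10 µM ATP; on the % scale 0 is the no-effect control and ±100 the full control effect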). The following applies: JNK3 lysate, c-Jun phosphorylation; series mostly up to 57.1 µM. The method, boiled down: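 qHTS format: compounds tested as titrations against IL-1beta/TNF-alpha-activated HepG2 lysate JNK3 with biotin-GST-cJun substrate and 10 uM ATP at room temperature. Loss of anti-phospho-cJun AlphaScreen signal indicates inhibition.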
(Bead proximity is the source of the signal in Alpha formats.)

The target of test [9] is 3',5'-cyclic-AMP phosphodiesterase 4B (Homo sapiens) (UniProt Q07343). As to the kind of experiment: qHTS Assay for Inhibitors of PDE-IV (AID 607; active means well fitted activation curve with a large enough effect in the main read-out, with a control signal flat, not every such curve was filed as active; further: % of control where 0% means no effect). As to conditions: HEK293 ACTOne CNG channel cells, membrane potential fluorescence; series mostly up to 22.9 µM. The essentials:
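ACTOne HEK293 cells carry a modified cAMP-gated CNG channel and express endogenous PDE4; plated 1000 cells/well, compounds up to 22.9 uM final. Membrane-potential dye fluorescence (ex 535/em 590) was read; parental cells received 10 uM forskolin + 100 uM RO 20-1724.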
(In general: qHTS replaces the single test concentration by a dilution series.)

The target in test [10] is Cytochrome P450 3A4 (Homo sapiens) (UniProt P08684). As to the kind of experiment: qHTS Assay for Inhibitors and Substrates of Cytochrome P450 3A4 (AID 884). Further: potency means the concentration at half of the fitted maximal effect; nearly all actives have a fitted effect of over 50% in size. As to conditions: recombinant CYP3A4, Luciferin-PPXE luminescence; series mostly up to 57.1 µM. The essentials:
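20 nM human CYP3A4 with 25 uM Luciferin-PPXE (at KM) in 200 mM KPO4, preincubated 10 min with compound; NADPH regeneration started a 60 min RT reaction. Luciferin detected by luminescence, normalized to 57 uM ketoconazole as full inhibition.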

The target is the same in test [11]. The test can be described thus: qHTS Assay for Activators of Cytochrome P450 3A4 (AID 885). Further: nearly all actives have a fitted effect of over 65% in size. As to conditions: recombinant CYP3A4, Luciferin-PPXE luminescence, 60 min; series mostly up to 57.1 µM. The method, boiled down: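 20nM CYP3A4 + 25uM Luciferin-PPXE (=KM), 200mM KPO4; cpd 10 min RT; NADPH regen, 60 min RT; stop w/ detection buffer, 20 min; luminescence. Normalized to 57 uM ketoconazole.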

Test [12] is described as follows: qHTS Assay for Identification of Small Molecule Agonists for Hypoxia Response Element Signaling Pathway (AID 914; active means well fitted activation curve with a large enough effect in the signal ratio, with a control signal flat, not every such curve was filed as active; the % refers to the signal ratio; further: % of control where 0% means no effect). The following applies: ME-180 (cervical carcinoma) HRE-bla reporter, beta-lactamase ratio, CoCl2, 17 h; activation: hits give high values. The method, boiled down:
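A beta-lactamase reporter under hypoxia response element control in ME-180 cells served as the system. Compound titrations plus EC50 CoCl2 ran 17 h at 37 degrees Celsius; AC50 values were fitted from %Activity.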

Test [13] has as its target Dual specificity protein kinase CLK4 (Homo sapiens) (UniProt Q9HAZ1). The test can be described thus: qHTS Assay for Inhibitors of CDC-like Kinase 4 (Kinase-Glo Assay) (AID 1770). Further: on the % scale 0 is the no-effect control and ±100 the full control effect; nearly all actives have a fitted effect of over 65% in size. The following applies: recombinant Clk4, Kinase-Glo ATP depletion luminescence; series mostly up to 66.7 µM. The essentials: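 Luminescent ATP-depletion read-out (Kinase-Glo) after 4.5 h room-temperature reaction of Clk4 (25 nM final) with RS peptide (100 uM) and ATP (1 uM), pH 7.5 Tris buffer with MgCl2 and DTT.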

Test [14] deals with Ubiquitin carboxyl-terminal hydrolase 1 (Homo sapiens) (UniProt O94782). As to the kind of experiment: Inhibitors of USP1/UAF1: Pilot qHTS (AID 504865).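 Further: rhodamine fluorescence freed from ubiquitin-rhodamine substrate followed over time; top concentration of the series differs between compounds; on the % scale 0 is the no-effect control and ±100 the full control effect; nearly all actives have a fitted effect of over 35% in size.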 The following applies: purified USP1/UAF1, Ub-rhodamine cleavage fluorescence; series mostly up to 54.9 µM. The essentials:
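Deubiquitinase activity followed as kinetic rhodamine fluorescence release from 150 nM Ub-Rho. 1 nM USP1/UAF1 with compound, after 15 min room-temperature preincubation, in HEPES pH 7.8 buffer containing TCEP, EDTA, BSA and Tween-20.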

Test [15] in a line: Primary qHTS for small molecule stabilizers of the endoplasmic reticulum resident proteome: Secreted ER Calcium Modulated Protein (SERCaMP) assay (AID 1508630). Further: on the % scale 0 is the no-effect control and ±100 the full control effect. As to conditions: SH-SY5Y GLuc-SERCaMP (Gaussia luciferase released on ER calcium loss) secretion, thapsigargin, luminescence; series mostly up to 38.4 µM. The essentials: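 GLuc-SERCaMP-expressing SH-SY5Y cells, pretreated 16 h with compound, are challenged with thapsigargin to empty ER calcium stores; after 4 h, coelenterazine is added directly to the medium and luminescence is imaged.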

The target in test [16] is Cytochrome P450 2D6 (Homo sapiens) (UniProt P10635). The test can be described thus: qHTS Assay for Inhibitors and Substrates of Cytochrome P450 2D6 (AID 891). Further: potency means the concentration at half of the fitted maximal effect; nearly all actives have a fitted effect of over 60% in size. The following applies: recombinant CYP2D6, luciferin-ME EGE luminescence; series mostly up to 57.1 µM. The method, boiled down:
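Human CYP2D6 (5 nM) with 30 uM Luciferin-ME EGE (at Km) in 100 mM KPO4, compound preincubated 10 min, then NADPH regeneration system for 60 min at room temperature. Luciferin read by luminescence; normalized to 1.43 uM quinidine.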

The target of test [17] is Cytochrome P450 2C19 (Homo sapiens) (UniProt P33261). The test can be described thus: qHTS Assay for Inhibitors and Substrates of Cytochrome P450 2C19 (AID 899). Further: potency means the concentration at half of the fitted maximal effect; nearly all actives have a fitted effect of over 60% in size. As to conditions: recombinant CYP2C19, luciferin-H EGE luminescence; series mostly up to 57.1 µM. The essentials: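 5 nM human CYP2C19 with 10uM Luciferin-H EGE (at KM) in 50mM KPO4, compound preincubated 10 min at 37C, then NADPH regeneration for 60 min at 37C. Luciferin read by luminescence after detection reagent; normalized to 57uM ketoconazole as full inhibition.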
Chain of Cytochrome P450 2C19 (Homo sapiens) (P33261 whole entry, looked up): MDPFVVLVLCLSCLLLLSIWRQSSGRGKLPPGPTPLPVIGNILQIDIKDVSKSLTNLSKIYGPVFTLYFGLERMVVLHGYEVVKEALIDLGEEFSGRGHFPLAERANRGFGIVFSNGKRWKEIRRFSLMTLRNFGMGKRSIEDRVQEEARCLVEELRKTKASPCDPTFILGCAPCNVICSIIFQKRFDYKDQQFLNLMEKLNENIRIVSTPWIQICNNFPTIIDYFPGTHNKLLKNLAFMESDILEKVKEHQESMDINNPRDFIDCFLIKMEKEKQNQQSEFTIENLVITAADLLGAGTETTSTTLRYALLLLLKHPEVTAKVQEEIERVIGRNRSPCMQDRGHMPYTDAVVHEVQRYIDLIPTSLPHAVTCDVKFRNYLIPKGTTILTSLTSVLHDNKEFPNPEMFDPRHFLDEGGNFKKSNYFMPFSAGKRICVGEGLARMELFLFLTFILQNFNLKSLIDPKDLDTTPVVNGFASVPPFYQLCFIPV

Test [18] has as its target Dual specificity protein kinase CLK4 (Homo sapiens) (UniProt Q9HAZ1). The test can be described thus: qHTS Assay for Inhibitors of CDC-like Kinase 4 (ADP-Glo Assay) (AID 1771). Further: nearly all actives have a fitted effect of over 70% in size. Further: potency means the concentration at half of the fitted maximal effect. The following applies: recombinant CLK4, ADP-Glo luminescence; series mostly up to 80 µM. The essentials:
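Kinase reaction: Clk4 at 25 nM, RS repeat peptide substrate at 100 uM, ATP at 1 uM, 1 hr, room temperature. Product ADP detected as luciferase signal via ADP-Glo.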

The target is the same in test [19]. The test can be described thus: qHTS Assay for Inhibitors of CDC-like Kinase 4 (ADP-FP Assay) (AID 1795). Further: potency means the concentration at half of the fitted maximal effect; nearly all actives have a fitted effect of over 60% in size. As to conditions: Transcreener ADP fluorescence polarization; series mostly up to 50 µM. The essentials: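 Kinase activity was measured as ADP production using Transcreener orange tracer (4 nM) and ADP antibody (1 ug/mL) fluorescence polarization, with ADP calculated from a calibration curve. The 1 h reaction contained 6.25 nM Clk4, 1 uM ATP and 100 uM RS peptide at pH 7.5 with Mg2+.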

Chain of Cytochrome P450 1A2 (Homo sapiens) (P05177 whole entry, looked up): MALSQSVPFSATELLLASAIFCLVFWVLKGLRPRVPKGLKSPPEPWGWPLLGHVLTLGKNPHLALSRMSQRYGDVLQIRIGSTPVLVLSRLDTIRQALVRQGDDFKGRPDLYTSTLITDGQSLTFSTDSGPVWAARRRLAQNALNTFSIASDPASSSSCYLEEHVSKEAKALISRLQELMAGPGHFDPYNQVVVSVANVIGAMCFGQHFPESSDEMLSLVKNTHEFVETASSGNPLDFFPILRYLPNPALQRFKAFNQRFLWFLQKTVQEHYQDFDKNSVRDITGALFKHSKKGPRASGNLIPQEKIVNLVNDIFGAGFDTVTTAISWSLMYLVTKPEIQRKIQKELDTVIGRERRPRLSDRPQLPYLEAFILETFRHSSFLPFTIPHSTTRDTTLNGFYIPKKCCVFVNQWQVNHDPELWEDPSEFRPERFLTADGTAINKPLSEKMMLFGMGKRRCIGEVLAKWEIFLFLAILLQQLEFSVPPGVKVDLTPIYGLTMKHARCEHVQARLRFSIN
Chain of Cytochrome P450 3A4 (Homo sapiens) (P08684 whole entry, looked up): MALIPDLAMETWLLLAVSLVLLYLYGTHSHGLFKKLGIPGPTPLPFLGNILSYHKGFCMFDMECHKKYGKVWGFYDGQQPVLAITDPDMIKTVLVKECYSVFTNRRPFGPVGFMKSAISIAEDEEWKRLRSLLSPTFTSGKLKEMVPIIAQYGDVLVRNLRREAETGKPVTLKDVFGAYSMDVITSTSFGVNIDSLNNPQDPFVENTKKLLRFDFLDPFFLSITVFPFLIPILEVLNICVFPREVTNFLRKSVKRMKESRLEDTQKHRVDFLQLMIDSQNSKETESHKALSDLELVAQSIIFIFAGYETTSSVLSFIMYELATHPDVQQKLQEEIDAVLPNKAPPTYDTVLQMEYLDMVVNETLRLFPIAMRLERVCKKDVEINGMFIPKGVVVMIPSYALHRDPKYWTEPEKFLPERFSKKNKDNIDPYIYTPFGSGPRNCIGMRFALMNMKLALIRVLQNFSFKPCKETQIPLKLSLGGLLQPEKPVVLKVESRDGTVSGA
Chain of Lysosomal acid glucosylceramidase (Homo sapiens) (P04062 whole entry, looked up): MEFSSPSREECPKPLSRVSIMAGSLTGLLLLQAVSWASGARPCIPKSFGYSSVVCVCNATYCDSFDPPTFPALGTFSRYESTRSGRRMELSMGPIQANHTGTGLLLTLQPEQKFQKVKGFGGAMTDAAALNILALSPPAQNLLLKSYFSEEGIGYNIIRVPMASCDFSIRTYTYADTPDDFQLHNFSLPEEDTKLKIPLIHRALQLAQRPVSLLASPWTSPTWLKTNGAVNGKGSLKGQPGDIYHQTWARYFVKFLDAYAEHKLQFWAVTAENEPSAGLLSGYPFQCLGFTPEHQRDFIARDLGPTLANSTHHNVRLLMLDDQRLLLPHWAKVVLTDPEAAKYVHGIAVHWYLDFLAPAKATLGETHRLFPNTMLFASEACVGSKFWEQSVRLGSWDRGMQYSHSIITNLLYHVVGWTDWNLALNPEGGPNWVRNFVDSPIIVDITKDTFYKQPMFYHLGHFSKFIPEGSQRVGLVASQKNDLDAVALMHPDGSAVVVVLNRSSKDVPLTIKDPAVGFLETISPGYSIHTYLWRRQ
Chain of Dual specificity protein kinase CLK4 (Homo sapiens) (Q9HAZ1 whole entry, looked up): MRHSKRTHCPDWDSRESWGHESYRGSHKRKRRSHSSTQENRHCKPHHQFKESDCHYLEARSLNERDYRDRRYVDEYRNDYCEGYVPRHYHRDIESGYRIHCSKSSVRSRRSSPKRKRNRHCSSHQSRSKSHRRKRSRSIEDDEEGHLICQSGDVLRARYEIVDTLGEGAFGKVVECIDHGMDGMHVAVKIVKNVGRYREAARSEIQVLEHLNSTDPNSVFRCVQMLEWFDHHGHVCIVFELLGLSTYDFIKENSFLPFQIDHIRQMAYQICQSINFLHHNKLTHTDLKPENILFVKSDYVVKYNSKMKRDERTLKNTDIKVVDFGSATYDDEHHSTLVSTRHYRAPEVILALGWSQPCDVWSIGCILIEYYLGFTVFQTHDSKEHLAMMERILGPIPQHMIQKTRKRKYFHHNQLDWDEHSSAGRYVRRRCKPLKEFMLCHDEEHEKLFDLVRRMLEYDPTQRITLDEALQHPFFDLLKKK
Chain of 3',5'-cyclic-AMP phosphodiesterase 4B (Homo sapiens) (Q07343 whole entry, looked up): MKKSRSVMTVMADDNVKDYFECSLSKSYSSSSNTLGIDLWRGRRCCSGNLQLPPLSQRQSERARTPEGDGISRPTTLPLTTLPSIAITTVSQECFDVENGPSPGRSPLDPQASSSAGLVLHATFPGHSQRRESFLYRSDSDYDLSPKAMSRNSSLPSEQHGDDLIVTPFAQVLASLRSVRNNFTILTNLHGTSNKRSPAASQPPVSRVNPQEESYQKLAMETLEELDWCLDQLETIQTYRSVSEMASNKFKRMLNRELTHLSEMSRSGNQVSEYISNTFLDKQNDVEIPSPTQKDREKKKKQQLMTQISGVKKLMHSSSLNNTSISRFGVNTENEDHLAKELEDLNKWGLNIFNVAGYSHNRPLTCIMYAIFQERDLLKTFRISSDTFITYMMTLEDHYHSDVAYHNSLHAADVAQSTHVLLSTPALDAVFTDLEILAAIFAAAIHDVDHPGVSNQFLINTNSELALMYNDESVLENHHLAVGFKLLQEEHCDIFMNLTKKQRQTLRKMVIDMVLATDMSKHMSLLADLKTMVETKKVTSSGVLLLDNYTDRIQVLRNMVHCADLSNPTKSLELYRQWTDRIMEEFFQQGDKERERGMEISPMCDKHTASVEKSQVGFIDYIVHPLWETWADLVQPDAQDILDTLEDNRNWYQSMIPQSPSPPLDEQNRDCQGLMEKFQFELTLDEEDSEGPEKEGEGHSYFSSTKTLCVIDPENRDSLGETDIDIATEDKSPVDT
Chain of Ubiquitin carboxyl-terminal hydrolase 1 (Homo sapiens) (O94782 whole entry, looked up): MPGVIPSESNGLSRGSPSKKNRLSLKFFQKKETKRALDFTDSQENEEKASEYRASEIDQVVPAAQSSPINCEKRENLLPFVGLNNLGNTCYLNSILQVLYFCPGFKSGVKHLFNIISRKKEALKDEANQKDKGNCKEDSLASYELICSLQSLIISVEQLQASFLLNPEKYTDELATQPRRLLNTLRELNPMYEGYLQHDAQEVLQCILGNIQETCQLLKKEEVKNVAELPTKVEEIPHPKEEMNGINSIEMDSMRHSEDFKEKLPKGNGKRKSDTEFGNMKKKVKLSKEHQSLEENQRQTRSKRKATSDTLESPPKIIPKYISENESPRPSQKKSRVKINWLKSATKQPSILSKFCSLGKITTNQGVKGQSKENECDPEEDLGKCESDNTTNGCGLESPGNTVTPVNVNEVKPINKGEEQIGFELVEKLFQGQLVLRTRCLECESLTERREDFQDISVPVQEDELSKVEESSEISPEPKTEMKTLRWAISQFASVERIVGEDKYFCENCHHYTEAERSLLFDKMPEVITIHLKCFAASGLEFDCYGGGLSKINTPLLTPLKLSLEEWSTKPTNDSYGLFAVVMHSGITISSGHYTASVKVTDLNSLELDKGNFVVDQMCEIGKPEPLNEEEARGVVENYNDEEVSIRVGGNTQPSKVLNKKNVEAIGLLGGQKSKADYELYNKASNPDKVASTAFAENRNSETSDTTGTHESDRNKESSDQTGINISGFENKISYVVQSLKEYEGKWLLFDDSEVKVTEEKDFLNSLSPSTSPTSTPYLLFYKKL

Turning to `c1csc(CNc2ncncc2-c2ccoc2)c1`, the Potency in [1] is greater than 11.4 µM; in test [3], 2 µM (active); in test [6], greater than 46 µM; in test [7], greater than 46 µM; in test [10] it was 2 µM (active). For the same molecule, the values for the activity change, negative = inhibition in [2] and in [4] were -12.1% and 3.52%, respectively. Moreover, the activity, negative = inhibition in test [5] is -10.5%. Moreover, the Potency result in [8], in test [9], in test [11], in test [13] and in test [14] was “inactive” each time. Moreover, the activation in test [12] is 2.26%. Further, in test [15], the outcome was inactive.
For the molecule `FC(F)(F)c1ccccc1-c1cncnc1-n1ccnc1`, the Potency was greater than 11.4 µM in test [1], greater than 46 µM in [6] and greater than 46 µM in test [7]. Also, the activity change, negative = inhibition in [2] was -6.84%; in [4] it was -7.53%. Besides, in [5], the activity, negative = inhibition was 3.29%. The Potency entry in test [8], in [9], in test [13] and in [14] was “inactive” throughout. Further, in test [15], the outcome was inactive.
For `COc1ccc2[nH]cc(CCNc3ncnc4ccc(-c5c(C)noc5C)cc34)c2c1`, the Potency in [1] was greater than 11.4 µM; in test [3], 7.94 µM (active); in test [6] it was greater than 46 µM; in test [7], greater than 46 µM; in test [10], 3.16 µM (active); in [16], 6.31 µM (active). Besides, the figures for the Potency in [17], in test [18] and in [19] were 3.98 µM (active), 5.01 µM (active) and 3.98 µM (active), respectively. Besides, the Potency entry in test [8], in [9], in [11] and in test [14] was “inactive” each time. Further, the result in [15] was inactive.
On to `Cn1cc(-c2nc3cnc(N4CCNCC4)nc3n(Cc3ccc(F)cc3)c2=O)c2ccccc21`, for which the Potency was greater than 11.4 µM in test [1]; 20 µM (active) in test [3]; greater than 9.22 µM in test [6]; greater than 46 µM in test [7]; 7.94 µM (active) in test [17]. Further, the activity change, negative = inhibition in test [4] was 68.4% [activator] (active). Besides, the Potency entry in test [9], in test [11] and in test [18] was “inactive” throughout. Moreover, the outcome in test [15] was inactive.
